Results with a measured potency or affinity are listed apart. Calls of active or inactive are those of the source.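 The calls were made as follows: active = combined score above 51, weighing potency under 20 µM and fitted curve span over 20%; inactive = the rest.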
target: Broad substrate specificity ATP-binding cassette transporter ABCG2 (Homo sapiens) (UniProt Q9UNQ0); assay: ABCG2 efflux pump inhibitors, dose response, Ig-MXP3 cells, flow cytometry (AID 1690); conditions: JC-1 efflux; series mostly up to 33.3 µM
Sequence (Q9UNQ0 whole entry, looked up): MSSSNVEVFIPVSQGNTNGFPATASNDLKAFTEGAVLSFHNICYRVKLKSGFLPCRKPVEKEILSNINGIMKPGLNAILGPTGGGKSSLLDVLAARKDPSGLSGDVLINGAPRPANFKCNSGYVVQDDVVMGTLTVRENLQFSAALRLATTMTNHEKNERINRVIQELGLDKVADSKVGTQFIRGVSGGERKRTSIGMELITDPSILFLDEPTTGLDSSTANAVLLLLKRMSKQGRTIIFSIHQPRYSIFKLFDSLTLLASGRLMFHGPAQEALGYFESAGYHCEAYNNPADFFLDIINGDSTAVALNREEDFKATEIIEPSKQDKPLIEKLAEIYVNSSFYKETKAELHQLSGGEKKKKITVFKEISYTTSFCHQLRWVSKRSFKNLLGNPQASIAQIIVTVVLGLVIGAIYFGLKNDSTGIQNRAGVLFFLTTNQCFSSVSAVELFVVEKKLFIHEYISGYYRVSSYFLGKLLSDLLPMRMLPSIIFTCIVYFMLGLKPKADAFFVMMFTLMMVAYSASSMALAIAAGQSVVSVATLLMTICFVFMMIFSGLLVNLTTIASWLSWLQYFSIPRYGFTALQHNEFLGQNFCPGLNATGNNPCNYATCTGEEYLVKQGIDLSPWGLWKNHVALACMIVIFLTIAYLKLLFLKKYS

Row | Compound | outcome
1 | COc1ccccc1Nc1nc2nonc2nc1N1CCCCC1C (stereo unspecified) | inactive
2 | N#CC(C#N)=C1C=C2C=C(N3CCCCCC3)CCC2CC1 (stereo unspecified) | inactive
3 | CNc1nc2cc([N+](=O)[O-])c([N+](=O)[O-])cc2nc1NC | inactive
4 | CN1CCN(C2=CC3=CC(=C(C#N)C#N)CCC3CC2)CC1 (stereo unspecified) | inactive
5 | CC(=O)Nc1ccc(Nc2ccc(S(=O)(=O)C(F)(F)F)cc2[N+](=O)[O-])cc1 | inactive
6 | COc1ccc(/C=N/NC(=O)c2cccnc2)cc1CN1CCN(c2ccc(F)cc2)CC1 | inactive
7 | COC(=O)c1cc(NC(=O)c2ccccc2)c(=O)oc1/C=C/Nc1ccc(Oc2ccccc2)cc1 | inactive
8 | CN(C)c1ccc(/C=C2\SC(=S)N(Nc3ncc(C(F)(F)F)cc3Cl)C2=O)cc1 | inactive
9 | COc1ccc(CCNC(=O)COC(=O)/C=C/c2ccc(OC)c(OC)c2)cc1 | inactive
10 | CCN1/C(=C\C=C\c2oc3ccc4ccccc4c3[n+]2CC)Oc2ccc3ccccc3c21 | inactive
11 | CCN(CC)C1=CC2=CC(=C(C#N)C#N)CCC2CC1 (stereo unspecified) | inactive
12 | CCCCn1c(O)c(N=Nc2ccccn2)c2ccccc21 | inactive
13 | CCCCN1/C(=C/c2ccc3ccccc3[n+]2CC)Sc2ccccc21 | inactive
14 | Cc1nc2cc(-c3cccc(F)c3)nn2c(N2CCN(C(=O)c3ccco3)CC2)c1C | inactive
15 | N#CC(C#N)=C1C=C2C=C(N3CCOCC3)CCC2CC1 (stereo unspecified) | inactive
16 | CCOC(=O)c1sc2cc([N+](=O)[O-])cc(SCC(C)C)c2c1N | inactive
